The results in this text go back to PubChem BioAssay (NCI).

Compounds without any hit were thinned out: in the full panel of roughly 79,000, 15% have a hit. Values without a mark were called inactive. Active and inactive are the calls of the source. Rule as the data show it: active = growth inhibition above about 70%; inactive = the rest.

This assay is described as follows: NCI Yeast Anticancer Drug Screen. Data for the wt2 strain (AID 169).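 Also: 0% = growth of vehicle-treated yeast cultures.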 The conditions noted are these: S. cerevisiae wt2 strain growth inhibition, active compounds read high. The procedure: Growth inhibition of yeast strains with defined genetic alterations is measured as a screen for potential anti-cancer activity. Selected strains with alterations in DNA damage repair or cell cycle control were exposed to compounds and growth inhibition was measured relative to vehicle treated controls. The strain used in this assay is wt2

`CCC1(OC(=O)CN2CCN(CCO)CC2)C(=O)OCc2c1cc1n(c2=O)Cc2cc3ccccc3nc2-1` (stereo not given): the growth inhibition was 11% (at 1.2 µM); 9% (at 3.7 µM); 14% (at 11.0 µM); 5% (at 33.0 µM); -4% (at 100.0 µM).
The corresponding values for `C/C=C/SC(=Nc1ccccc1)Nc1ccccc1` are -3%, -3%, -7%, -9% and 98% (active).
On to `O=C(O)CNC(=S)Nc1ccccc1`, for which the growth inhibition is -74% (at 1.2 µM); -64% (at 3.7 µM); -49% (at 11.0 µM); 31% (at 33.0 µM); 88% (active) (at 100.0 µM).
The corresponding values for `Cc1cc(C(C)(C)C)c(OCCCN2CCOCC2)c(C(C)(C)C)c1` are -2%, -3%, -8%, 9% and 98% (active).
For `Brc1ccccc1-c1ncc(-c2ccccc2)o1`, the growth inhibition is -46% (at 1.2 µM); -43% (at 3.7 µM); -35% (at 11.0 µM); 21% (at 33.0 µM); 43% (at 100.0 µM).
Take `Cc1nc2c(Br)cc(Br)cc2c(=O)n1-c1ccccc1NC1OCC(O)C(O)C1O` (stereo not given): the growth inhibition runs as follows: (at 1.2 µM) 2%; (at 3.7 µM) 4%; (at 11.0 µM) 10%; (at 33.0 µM) 43%; (at 100.0 µM) 96% (active).
In the same order, the values of `OC(CCNCc1ccccc1)c1ccc2ccccc2c1` (stereo not given) are 24%, 65%, 83% (active), 95% (active) and 96% (active).
In the case of `COc1cc(O)c(O)c(C(C)(C)C)c1`, the growth inhibition reads like this: (at 1.2 µM) -1%; (at 3.7 µM) 0%; (at 11.0 µM) 8%; (at 33.0 µM) 12%; (at 100.0 µM) 17%.
